Inconclusive results are not listed. Active and inactive are the calls of the source. Calls come from the whole dose curve; as a rule, active = well fitted cell-killing curve with a large enough effect in the repeat runs; inconclusive = weak or mixed curves, or effect the other way; inactive = no such curve, though single readings can be large or run the other way.
Experiment: qHTS assay to identify small molecule antagonists of the vitamin D receptor (VDR) signaling pathway - cell viability counter screen (AID 743225); note: nearly all actives have a fitted effect of over 50% in size
Details: VDR-bla HEK293T viability, CellTiter-Glo luminescence, 16 h; series mostly up to 61 µM; viability change, negative = cytotoxic: at the top concentration
From the text: U.S. Tox21 Program National Center for Advancing Translational Sciences [NCATS] NIH Chemical Genomics Center [NCGC] U.S. Environmental Protection Agency [EPA] National Institutes of Environmental Health Sciences [NIEHS] National Toxicology Program [NTP] U.S. Food and Drug Administration [FDA] Tox21 Assay Overview: The vitamin D receptor (VDR), a member of nuclear hormone receptor superfamily, plays a critical role in calcium homeostasis and bone metabolism. It is also involved in cell differentiation and growth, and thrombogenicity. To identify the compounds that inhibit VDR signaling, the VDR-UAS-bla HEK 293T cell line (Invitrogen, Carlsbad, CA, USA) containing a beta-lactamase reporter gene under the control of an upstream activator sequence (UAS) was used to screen the Tox21 10K compound library. The cytotoxicity of the Tox21 compound library against the VDR-bla cell line was tested in parallel by measuring the cell viability using CellTiter-Glo assay (Promega, Madison, WI) in the same wells.
Tox21 Assay Protocol Summary: VDR-bla cells were dispensed at 2,000 cells/5 uL of assay medium per well into black wall/clear-bottom 1536-well plates using a Multidrop Combi (Thermo Fisher Scientific, Waltham, MA) dispenser. After the assay plates were incubated at a 37C and 5% CO2 for 4 h, 23 nL of compounds dissolved in DMSO, positive controls or DMSO only was transferred to the assay plate by a Pintool station (Kalypsys, San Diego, CA), followed by addition of 1 uL of 1-alpha, 25-Dihydroxy Vitamin D3 (3 nM, final concentration in the wells) using a Bioraptr Flying Reagent Dispenser (FRD) workstation (Beckman Coulter, Indianapolis, IN). The plates were incubated at 37C and 5% CO2 for 16 h, and then 1 uL of LiveBLAzerTM B/G FRET substrate was added using a Bioraptr FRD. The plates were incubated at room temperature for 2 h and fluorescence intensity was measured by an Envision plate reader (PerkinElmer, Shelton, CT). For cell viability readout that measures cytotoxicity, 3 ul/well of CellTiter-Glo reagent was added into the assay plates using a Bioraptr FRD. After 30 min incubation at room temperature, the luminescence intensity in the plates was measured using a ViewLux plate reader (PerkinElmer).
% is set by controls: 0 for no effect and ±100 for the full control effect.

| SMILES | viability change, negative = cytotoxic |
| --- | --- |
| CNC(=O)c1c(I)c(NC(=O)CCCCC(=O)Nc2c(I)c(C(=O)O)c(I)c(C(=O)NC)c2I)c(I)c(C(=O)O)c1I | 12.4% (inactive) |
| CCC(C)OC(=O)N1CCCCC1CCO (stereo not given) | 18.6% (inactive) |
| COC(C(=O)O)c1ccccc1 (stereo not given) | 5.24% (inactive) |
| Cn1cnc2c(=O)[nH]c(N)nc21 | -4.05% (inactive) |
| NC1CCN(c2cccc(Cl)n2)CC1 | 6.16% (inactive) |
| CO | -1.12% (inactive) |
| CCCCN(CCO)CCO | -1% (inactive) |
| C=C(C)C(=O)NCCCN(C)C | -10.2% (inactive) |
| O=C(O)c1ccccc1S | 9.54% (inactive) |
| CC(C)c1cccc(O)c1 | 4.38% [at 78.8 µM] (inactive) |
| Cc1cc(C)cc(OCC2CNC(=O)O2)c1 (stereo not given) | -0.876% (inactive) |
| CN(C)C(=O)Nc1ccccc1 | -11.3% (inactive) |
| Nc1ccc2cc(S(=O)(=O)O)ccc2c1 | 3.72% (inactive) |
| Nc1ccn(C2CO[C@H](CO)O2)c(=O)n1 (stereo not given in full) | 2.32% (inactive) |
| CC1=CC(=O)CCC1 | 12.1% (inactive) |
| CCN1CCCC(OC(=O)C(c2ccccc2)c2ccccc2)C1 (stereo not given) | -19.3% (inactive) |
| CCCCCC[C@@H](CCC)C(=O)O | 0.496% (inactive) |
| O=C(O)c1ccc[n+]([O-])c1 | 28.9% (inactive) |
| CC(C)=CC(=O)O | 0.085% (inactive) |
| CC(C)(C)OC(=O)N1C[C@@H](F)C[C@H]1C(=O)O | 4.73% [at 78.8 µM] (inactive) |

| SMILES | viability change, negative = cytotoxic |
| --- | --- |
| CCO[Si](CCCN=C=O)(OCC)OCC | -17% (inactive) |
| CC(C)(C)CC(C)(C)N | 4.29% (inactive) |
| Oc1ccc2c(c1)OC[C@@H](N1CCC(O)(c3ccc(F)cc3)CC1)[C@H]2O | 3.47% (inactive) |
| NC(=O)Nc1nc2ccccc2[nH]1 | -9.44% (inactive) |
| CC(C)COC(=O)C(C)C | -0.252% (inactive) |
| CC(C)[N+](C)(C)CC(O)COc1cccc2ccccc12 (stereo not given) | -3.84% (inactive) |
| Nc1nc2c(ncn2CCC(CO)CO)c(=O)[nH]1 | 4.28% (inactive) |
| C1=C\CC/C=C\CC/C=C\CC/1 | 9.05% (inactive) |
| NS(=O)(=O)c1cc(C2(O)NC(=O)c3ccccc32)ccc1Cl (stereo not given) | 1.38% (inactive) |
| CCCCCN(CCCCC)C(=O)C(CCC(=O)O)NC(=O)c1ccc(Cl)c(Cl)c1 (stereo not given) | -17.1% (inactive) |
| OC/C=C/c1ccccc1 | 19.2% [at 78.8 µM] (inactive) |
| CC(C)(O)Cc1ccccc1 | 4.22% (inactive) |
| CSc1nc(NC2CC2)nc(NC(C)(C)C)n1 | 0.497% (inactive) |
| CO[Si](CCCNCCC[Si](OC)(OC)OC)(OC)OC | -4.73% (inactive) |
| CC/C=C\C#N | 0.413% (inactive) |
| O=c1[nH]c(=O)n([C@H]2O[C@H](CO)[C@@H](O)[C@@H]2O)cc1/C=C\Br | -0.982% (inactive) |
| C1C2OC2C2C1C1CC2C2OC12 (stereo not given) | 14.9% [at 78.8 µM] (inactive) |
| CC(=O)O[C@H](CC(=O)[O-])C[N+](C)(C)C | 0.0594% (inactive) |
| CC(C)c1cccc(C(C)C)c1N | 9.89% (inactive) |
| CCN(CC)S(=O)(=O)c1ccc(C(=O)O)cc1 | 12.6% (inactive) |

Source: PubChem BioAssay (Tox21)
